Experimental data as given in PubChem BioAssay (NCI).
“And” between values parts separate entries of the source, which are not always exact repeats. Equal values may be shown once. This is part of a sample that, as a whole, favours compounds with a hit. Of some 79,000 tested, about 15% had one in any assay. A number with no mark means an inactive call. The source made the active and inactive calls. Cut-off read from the data, not from the text of the source: active = growth inhibition above about 70%; inactive = the rest.

What was measured:
[1] = NCI Yeast Anticancer Drug Screen. Data for the rad50 strain (AID 155);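 note: 0% = growth of vehicle-only cultures of the same strain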; conditions: S. cerevisiae rad50 strain growth inhibition; at 50.0 µM; active compounds read high
Method in brief: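 DNA repair mutant yeast, compound exposure, growth read-out; inhibition is taken relative to vehicle.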

[2] = NCI Yeast Anticancer Drug Screen. Data for the mec2-1 strain (AID 157); conditions: S. cerevisiae mec2-1 strain, at 50.0 µM, active compounds read high
Method in brief: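 Using mec2-1 yeast: add compound, measure growth, express inhibition versus vehicle-treated cultures.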

[3] = NCI Yeast Anticancer Drug Screen. Data for the sgs1 mgt1 strain (AID 161);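 note: 0% = growth of cultures given vehicle only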; conditions: S. cerevisiae sgs1 mgt1 strain, at 50.0 µM, active compounds read high
Method in brief: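 Growth of a repair-deficient yeast mutant was monitored after compound treatment and expressed as inhibition relative to vehicle-treated cultures.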

[4] = NCI Yeast Anticancer Drug Screen. Data for the cln2 rad14 strain (AID 165);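 note: 0% = growth equal to vehicle treated cultures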; conditions: S. cerevisiae cln2 rad14 strain, at 50.0 µM, active compounds read high
Method in brief: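 Yeast strain cln2 rad14, bearing defects in cell cycle control and DNA repair, serves as the test system; values reflect growth inhibition compared with vehicle.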

[5] = NCI Yeast Anticancer Drug Screen. Data for the bub3 strain (AID 167); conditions: S. cerevisiae bub3 mutant strain, at 50.0 µM, active compounds read high
Method in brief: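 In this screen, a yeast mutant lacking normal mitotic checkpoint function is challenged with compound. Relative growth versus vehicle gives the inhibition value.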

[6] = NCI Yeast Anticancer Drug Screen. Data for the mlh1 rad18 strain (AID 175); conditions: S. cerevisiae mlh1 rad18 strain growth inhibition; at 50.0 µM; active compounds read high
Method in brief: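 Steps: expose repair-defective yeast to compound; measure growth; express inhibition against vehicle-treated controls.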

SMILES	growth inhibition [1]	growth inhibition [2]	growth inhibition [3]	growth inhibition [4]	growth inhibition [5]	growth inhibition [6]
CC(C)=CC(=O)N(C)C1C2CN3CCC(O2)C13 (centres undefined)	7.3%	14.6%	14.1%	43.9%	29.9%	21.6%
O=C1C=CC(=Nc2cc(Cl)c(O)c(Cl)c2)C=C1	26.6%	42.5%	32.5%	20.1%	31.1%	42.8%
CCN(CCCl)c1cccc(NC(=O)c2ccc(C(=O)Nc3cccc(CN(C)C)c3)cc2)c1	5.55%	-6.3%	20.5%	-1.95%	-14.4%	26.3%
NC(=O)C(Cl)(Cl)Cl	-6.6%	9.25%	6.1%	4.95%	-5.65%	12.4%
O=CC=O	33.1%	17.6%	24.4%	21.6%	33.9%	28.4%
CC1=CC23C(COC(=O)C24CO4)C(C(=O)O)=CC3C1C (centres undefined) (tested in a mixture with another compound)	38%	29%	34.5%	33.4%	17.9%	30.4%
O=C(OCC1CCCN2CCCCC12)c1cccnc1 (centres undefined)	7.7%	-10.8%	-28.3%	14.9%	-8.5%	-25.3%
c1ccc(P(CCP(CCP(c2ccccc2)c2ccccc2)c2ccccc2)CCP(c2ccccc2)c2ccccc2)cc1 (centres undefined)	-5.15% and 0.15% and 8.05%	-5.7% and 34.8% and 10.3%	-18.6% and 18.4% and -0.95%	-8.05% and -20.2% and 7.15%	0.45% and 2.95% and 21.9%	-5.95% and 29.8% and 11.2%
Cc1cc(C)n(-c2nc3ccccc3c(=O)n2-c2ccccc2)n1	-2.9%	-2.75%	-14.5%	0.4%	-7.75%	-16.9%
COc1cccc(C)c1C1CC2CCCN2O1 (centres undefined)	16.6%	5.5%	5.95%	9.4%	14.7%	5.3%
CCCC[As](=O)(O)C(C)C	5%	9.25%	2.5%	16%	6.95%	14.1%
C=C(C)CCP(=S)(OCC)OCC	-27.9%	-18.3%	-24.2%	-22.7%	5.45%	-3.45%
C[C@H](N)[C@H](O)c1ccccc1	7.45% and 0.25%	-14.4% and 4.7%	-7.4% and -7.8%	-8.35% and -18.5%	-4.3% and 0.95%	-7.3% and -1.15%
COC(=O)CNP(=O)(NCC(=O)OC)N(CCCl)CCCl	-8.2%	-14.8%	-18.6%	5.2%	-1.65%	5.7%
C1=CC(N2CCOCC2)CC1 (centres undefined)	-24.2%	30.2%	1.75%	-45.5%	-30.4%	2.25%
Nc1cc(N)nc(N)n1	18.1%	-2.9%	1.35%	-4.6%	-18.9%	6.2%
CC1(C(N)Cc2c[nH]c3ccccc23)OCCO1 (centres undefined)	-7.7%	-0.1%	-28.6%	-6.55%	-0.25%	4.1%
CCCP(=S)(CCC)P(=S)(CCC)CCC	5.4%	19.4%	20.9%	-2.75%	18%	20.9%
COc1cc([C@@H]2c3cc(O)c(OC)cc3C[C@H]3C(=O)OC[C@@H]23)ccc1O	20.1%	-13.7%	26.2%	10.3%	25.3%	-1.6%
CO[C@H]1Nc2c(ccc(C)c2O)C(=O)N2C=C(/C=C/C(N)=O)C[C@@H]12	89.2% (active)	91.5% (active)	90% (active)	90.2% (active)	90.3% (active)	87.3% (active)

SMILES	growth inhibition [1]	growth inhibition [2]	growth inhibition [3]	growth inhibition [4]	growth inhibition [5]	growth inhibition [6]
CN(C)P1P(N(C)C)P(N(C)C)P1N(C)C (centres undefined)	-25.4%	9.75%	2.2%	-58.7%	-7.5%	-1.2%
Cc1cccc(C)c1CCl	-1.45% and 23.5%	-9.75% and -12.8%	-8.15% and -4.3%	12.9% and -38.5%	9.65% and -1.35%	6.95% and 20.7%
CCOP(=O)(OCC)C(F)(F)CC1CCCCC1	-17.1%	-25.6%	-19.4%	-59%	26.2%	-9.85%
COC1=C(OC)C23CCc4ccc(OC)c(O)c4C2(CCN3)CC1=O (centres undefined)	7.5%	-10.7%	25.2%	14.1%	1.6%	-27.4%
ICCCI	0.6%	-29.8%	16.1%	3.8%	19%	3.2%
CCN(CC)C(=O)N1CC2CCC(C1)N2C	-4.6%	3.55%	-6.9%	-5.45%	-9.95%	-10.2%
C=CC(=O)NCO	-3.9%	15.2%	-1.4%	-20.4%	3.6%	-12.3%
COC(C(=O)O)(c1ccccc1)c1ccccc1	-24.8%	-18.9%	1.05%	-33.9%	-9.2%	-0.35%
C/C=C(\CC)C1(C)C(=O)NC(=O)NC1=O	7.4%	7.8%	-5.7%	6.35%	1.4%	-4.1%
COP(=O)(OC)/C(C#N)=C/c1ccco1	-35.3%	-29.1%	-46.5%	-27.8%	-42.6%	-41.1%
CC(C)N1CC(COc2cccc3ccccc23)OP1(=O)N(CCCl)CCCl (centres undefined)	97% (active)	98.7% (active)	52%	98.3% (active)	98.4% (active)	98.4% (active)
CNC(C)C(O)c1ccccc1 (centres undefined)	15.3% and 4.1%	-14.3% and -2.1%	7.45% and -21.6%	14.9% and 10.5%	10% and -5.85%	13.3% and 8.9%
O=C(O)CC(S)C(=O)O (centres undefined)	-19.1%	10.4%	-3.7%	-38.3%	-9.85%	14.6%
c1ccc2c(c1)sc1sc3ccccc3[n+]12	5.05%	-5.65%	1.8%	3%	3.2%	-23.4%
COc1ccc2nc3ccccc3nc2c1 (tested in a mixture with another compound)	30.2%	35.2%	27.2%	19.6%	24.1%	30.8%
c1cc(CCN2CCCCC2)ccn1	-2.75%	-6.25%	-26.5%	-81.7%	-21.4%	-25.1%
O=NNc1nc2ccccc2[nH]1	6.5%	-0.65%	2.05%	-24.6%	-6.95%	8.85%
[N-]=[N+]=NC1C2CC3CC(C2)CC1C3 (centres undefined)	-15.7%	8.3%	-7.2%	-6.6%	-10.7%	-24.8%
Cc1ccc(N2CC=C(c3ccccc3)OP2(=O)N(CCCl)CCCl)cc1 (centres undefined)	76.8% (active)	84.8% (active)	75.4% (active)	80.7% (active)	87.9% (active)	70.2% (active)
